Reference: PubChem BioAssay (Tox21)
Records with an inconclusive call do not appear. Activity calls are given as the source filed them. Unless noted, calls follow the shape of the dose curve; as a rule, active = well fitted curve in the direction sought with a large enough effect in the repeat runs; inconclusive = weak or mixed curves; inactive = no such curve, though single readings can be large; an effect the other way counts as inactive or inconclusive.

What was measured:
[1] = A CellTox Green Cytotoxicity Assay to monitor cytotoxicity in HepG2 cells - 16 hour (AID 1224876); also: nearly all actives have a fitted effect of over 45% in size
Procedure, shortened: (§1)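 Fluorescent DNA-binding dye, 600 HepG2 cells/well, 5 h preincubation then compound in DMSO; same plates read at 0–40 h, 37 C.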

[2] = qHTS RealTime-Glo MT Cell Viability Assay in HepG2 cells - 32 hour (AID 1224877); also: nearly all actives have a fitted effect of over 55% in size
Procedure, shortened: (§2)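 Tox21 10K library screened in qHTS format on HepG2 cells carrying RealTime-Glo reagents. Compounds were added after a 5 h preincubation, and the luminescent signal from continuous culture was measured repeatedly during 40 h treatment.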

[3] = A CellTox Green Cytotoxicity Assay to monitor cytotoxicity in HepG2 cells - 24 hour (AID 1224878); also: nearly all actives have a fitted effect of over 45% in size
Procedure, shortened: as §1

[4] = A CellTox Green Cytotoxicity Assay to monitor cytotoxicity in HepG2 cells - 40 hour (AID 1224879); also: nearly all actives have a fitted effect of over 40% in size
Procedure, shortened: as §1

[5] = qHTS RealTime-Glo MT Cell Viability Assay in HEK293 cells - 0 hour (AID 1224880); also: top concentration of the series differs between compounds; nearly all actives have a fitted effect of over 45% in size
Procedure, shortened: (§3)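 Measured as luminescence from the same continuously cultured HEK293 wells at successive time points (0, 8, 16, 24, 32, 40 h) after compound addition. Reagent present from seeding; dosing at 5 h; incubation 37 C.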

[6] = A CellTox Green Cytotoxicity Assay to monitor cytotoxicity in HEK293 cells - 32 hour (AID 1224881); also: nearly all actives have a fitted effect of over 40% in size
Procedure, shortened: (§4)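 Homogeneous no-lysis format: HEK293 cell suspension mixed with CellTox Green reagent, seeded, incubated 5 h at 37 C/5% CO2, then dosed by pintool with compound in DMSO.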

[7] = A CellTox Green Cytotoxicity Assay to monitor cytotoxicity in HepG2 cells - 0 hour (AID 1224882); also: nearly all actives have a fitted effect of over 35% in size
Procedure, shortened: as §1

[8] = A CellTox Green Cytotoxicity Assay to monitor cytotoxicity in HepG2 cells - 32 hour (AID 1224883); also: nearly all actives have a fitted effect of over 50% in size
Procedure, shortened: as §1

[9] = A CellTox Green Cytotoxicity Assay to monitor cytotoxicity in HEK293 cells - 8 hour (AID 1224884); also: nearly all actives have a fitted effect of over 35% in size
Procedure, shortened: as §4

[10] = qHTS RealTime-Glo MT Cell Viability Assay in HepG2 cells - 16 hour (AID 1224885); also: nearly all actives have a fitted effect of over 50% in size
Procedure, shortened: as §2

[11] = qHTS RealTime-Glo MT Cell Viability Assay in HEK293 cells - 8 hour (AID 1224887); also: top concentration of the series differs between compounds; nearly all actives have a fitted effect of over 50% in size
Procedure, shortened: as §3

[12] = A CellTox Green Cytotoxicity Assay to monitor cytotoxicity in HEK293 cells - 16 hour (AID 1224888); also: nearly all actives have a fitted effect of over 35% in size
Procedure, shortened: as §4

[13] = qHTS RealTime-Glo MT Cell Viability Assay in HepG2 cells - 0 hour (AID 1224889); also: nearly all actives have a fitted effect of over 50% in size
Procedure, shortened: as §2

[14] = A CellTox Green Cytotoxicity Assay to monitor cytotoxicity in HepG2 cells - 8 hour (AID 1224890); also: nearly all actives have a fitted effect of over 45% in size
Procedure, shortened: as §1

[15] = qHTS assay to identify small molecule antagonists of the androgen receptor (AR) signaling pathway using the MDA cell line in the presence of 0.5 nM R1881 - cell viability counter screen (AID 1259242); also: nearly all actives have a fitted effect of over 45% in size
Procedure, shortened: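 Human breast carcinoma MDA-kb2 cells, cultured without CO2, receive compounds alongside 0.5 nM (final) R1881 agonist. After 16 hr at 37C, viability is taken as live-cell protease signal.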

[16] = biological target: Estrogen receptor (Homo sapiens) (UniProt P03372); experiment: qHTS assay to identify small molecule antagonists of the estrogen receptor alpha (ER-alpha) signaling pathway using the BG1 cell line in the presence of 0.1 nM 17-beta-estradiol (AID 1259244); also: nearly all actives have a fitted effect of over 50% in size
Estrogen receptor (Homo sapiens), sequence (P03372 whole entry, looked up): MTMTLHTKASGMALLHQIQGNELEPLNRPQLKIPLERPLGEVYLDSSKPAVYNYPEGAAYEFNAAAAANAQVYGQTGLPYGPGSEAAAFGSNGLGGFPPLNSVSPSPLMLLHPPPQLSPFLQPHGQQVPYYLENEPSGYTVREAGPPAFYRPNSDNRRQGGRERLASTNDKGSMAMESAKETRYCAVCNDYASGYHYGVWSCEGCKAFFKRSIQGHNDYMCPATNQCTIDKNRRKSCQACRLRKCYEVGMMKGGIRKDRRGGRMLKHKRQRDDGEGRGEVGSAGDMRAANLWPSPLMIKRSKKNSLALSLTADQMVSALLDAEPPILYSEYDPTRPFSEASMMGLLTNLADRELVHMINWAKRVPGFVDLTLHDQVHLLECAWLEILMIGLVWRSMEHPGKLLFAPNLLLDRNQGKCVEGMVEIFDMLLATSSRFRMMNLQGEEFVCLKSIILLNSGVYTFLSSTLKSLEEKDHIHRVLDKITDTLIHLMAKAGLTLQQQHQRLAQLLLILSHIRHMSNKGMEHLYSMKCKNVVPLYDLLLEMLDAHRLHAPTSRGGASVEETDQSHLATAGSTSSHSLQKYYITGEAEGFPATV
Procedure, shortened: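 Seeding of stripped-serum-adapted VM7Luc4E2 cells, 24 h attachment, compound transfer, then 0.1 nM final 17beta-estradiol; after 22 h incubation, ONE-Glo reagent and luminescence reading.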

[17] = qHTS assay to identify small molecule antagonists of the estrogen receptor alpha (ER-alpha) signaling pathway using the BG1 cell line in the presence of 0.1 nM 17-beta-estradiol - cell viability counter screen (AID 1259241); also: nearly all actives have a fitted effect of over 40% in size
Procedure, shortened: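 Cells were plated and left 24 hr, compounds in DMSO were pinned in, 17beta-estradiol was added to 0.1 nM final, and after 22 hr CellTiter-Fluor reagent was added for 30 min before fluorescence was read.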

[18] = biological target: Androgen receptor (Homo sapiens) (UniProt P10275); experiment: qHTS assay to identify small molecule antagonists of the androgen receptor (AR) signaling pathway using the MDA cell line in the presence of 0.5 nM R1881 (AID 1259243); also: nearly all actives have a fitted effect of over 50% in size
Androgen receptor (Homo sapiens), sequence (P10275 whole entry, looked up): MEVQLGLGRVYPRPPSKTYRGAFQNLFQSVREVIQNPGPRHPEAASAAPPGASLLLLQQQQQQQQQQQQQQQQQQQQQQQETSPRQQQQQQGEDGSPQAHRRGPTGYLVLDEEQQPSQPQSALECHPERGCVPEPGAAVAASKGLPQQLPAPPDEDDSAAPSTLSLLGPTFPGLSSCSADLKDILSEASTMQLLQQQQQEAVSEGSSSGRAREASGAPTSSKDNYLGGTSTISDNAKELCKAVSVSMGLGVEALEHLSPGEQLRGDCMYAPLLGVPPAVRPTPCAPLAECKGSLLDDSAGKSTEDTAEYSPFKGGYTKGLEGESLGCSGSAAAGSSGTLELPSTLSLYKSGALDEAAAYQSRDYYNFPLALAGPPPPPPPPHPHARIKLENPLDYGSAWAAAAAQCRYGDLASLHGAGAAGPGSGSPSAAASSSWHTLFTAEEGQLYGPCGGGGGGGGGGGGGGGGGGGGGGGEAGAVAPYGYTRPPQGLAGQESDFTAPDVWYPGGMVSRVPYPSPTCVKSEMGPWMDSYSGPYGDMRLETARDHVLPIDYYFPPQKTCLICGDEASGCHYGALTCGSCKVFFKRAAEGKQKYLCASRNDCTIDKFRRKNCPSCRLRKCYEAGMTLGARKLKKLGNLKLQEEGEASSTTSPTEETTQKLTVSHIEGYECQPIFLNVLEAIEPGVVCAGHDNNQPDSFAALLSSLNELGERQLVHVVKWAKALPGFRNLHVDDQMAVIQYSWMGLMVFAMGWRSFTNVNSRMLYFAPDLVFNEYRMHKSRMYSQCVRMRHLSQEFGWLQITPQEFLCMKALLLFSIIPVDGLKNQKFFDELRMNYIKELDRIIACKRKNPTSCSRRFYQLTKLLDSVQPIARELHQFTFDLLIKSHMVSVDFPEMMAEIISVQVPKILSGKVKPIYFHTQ
Procedure, shortened: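 Cells: MDA-kb2 (MMTV-luc). Stimulus: 0.5 nM R1881. Time: 16 hr, 37C, no CO2. Detection: ONE-Glo luminescence after 30 min at RT.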

[19] = qHTS assay to identify small molecule phospholipidosis (PLD) inducers (AID 1259344; active = well fitted curve in the direction sought with a large enough effect; an effect the other way counts as inactive or inconclusive)
Procedure, shortened: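 Cells (HepG2, 900 per well) attach for 4 h, receive LipidTOX Red and compound together, incubate 24 h at 37 C, are fixed 30 min with paraformaldehyde/Hoechst, then imaged at one site per well.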
% is scaled to controls: 0 for no effect and ±100 for the full control effect.

C=C[Si](C)(C)O[Si](C)(C)C=C
inactive: Potency [1] | outcome [2] | Potency [3] | Potency [4] | outcome [5] | Potency [6] | Potency [7] | Potency [8] | Potency [9] | outcome [10] | Potency [11] | Potency [12] | Potency [13] | Potency [14] | Potency [15] | Potency [16]

CNC(=O)NC
inactive: Potency [1] | outcome [2] | Potency [3] | Potency [4] | outcome [5] | Potency [6] | Potency [7] | Potency [8] | Potency [9] | outcome [10] | Potency [11] | Potency [12] | Potency [13] | Potency [14] | Potency [17] | outcome [18]

Nc1c(NC/C=C\COc2cc(CN3CCCCC3)ccn2)c(=O)c1=O
inactive: cytotoxicity increase [1] -12.5% [at 15.8 µM] | activity change, negative = cytotoxic [2] 0.449% [at 15.8 µM] | cytotoxicity [3] -15.2% [at 15.8 µM] | cytotoxicity increase [4] -13.3% [at 15.8 µM] | activity change, negative = cytotoxicity [5] 11.6% [at 15.8 µM] | cytotoxicity increase [6] 6.07% [at 15.8 µM] | cytotoxicity [7] -10.4% [at 15.8 µM] | cytotoxicity increase [8] -13.1% [at 15.8 µM] | cytotoxicity increase [9] 3.26% [at 15.8 µM] | activity change, negative = cytotoxic [10] 3.45% [at 15.8 µM] | activity change, negative = cytotoxicity [11] 1.9% [at 15.8 µM] | activity change [12] 3.09% [at 15.8 µM, stronger effect = higher value] | activity change, negative = cytotoxicity [13] 8.54% [at 15.8 µM] | cytotoxicity increase [14] -13.1% [at 15.8 µM] | activity change, negative = cytotoxicity [17] -19.8% [at 19 µM] | outcome [19]

COc1cc(C=O)ccc1OC(=O)C(C)C
inactive: Potency [1] | outcome [2] | Potency [3] | Potency [4] | outcome [5] | Potency [6] | Potency [7] | Potency [8] | Potency [9] | outcome [10] | Potency [11] | Potency [12] | Potency [13] | Potency [14] | Potency [17] | Potency [15]

c1ccc(CNc2ncnc3nc[nH]c23)cc1
inactive: Potency [1] | outcome [2] | Potency [3] | Potency [4] | outcome [5] | Potency [6] | Potency [7] | Potency [8] | Potency [9] | outcome [10] | Potency [12] | Potency [13] | Potency [14] | Potency [17]

Cn1c(=O)c2c(ncn2CC2OCCO2)n(C)c1=O
inactive: Potency [1] | outcome [2] | Potency [3] | Potency [4] | outcome [5] | Potency [6] | Potency [7] | Potency [8] | Potency [9] | outcome [10] | Potency [11] | Potency [12] | Potency [13] | Potency [14] | Potency [17] | Potency [15] | outcome [18] | outcome [19]
